Records with an inconclusive call do not appear. Entries that show only a call come without a potency. A number with no mark means an inactive call. Active and inactive are the calls of the source. Calls follow the shape of the dose curve; as a rule, active = well fitted cell-killing curve with a large enough effect in the repeat runs; inconclusive = weak or mixed curves, or effect the other way; inactive = flat fitted curve, though single readings scatter.
Potency is read from the fitted curve at half-maximal effect.

The assay is described as follows: cAMP Responsive Elements (CRE) small molecule agonists, cell-based qHTS assay: qHTS cell viability counter screen (AID 2060914). Also: nearly all actives have a fitted effect of over 50% in size. The settings on record: CRE-bla HEK293T viability, CellTiter-Glo luminescence, 5 h; series mostly up to 92.4 µM. The procedure, abridged: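 Cells are seeded and incubated 18 h, treated with compounds in DMSO for 3 h, read for the bla reporter, then given CellTiter-Glo; luminescence is measured after 30 min at room temperature.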
Turning to `CC(C)C(Br)C(=O)NC(N)=O` (stereo not given), the Potency entry is “inactive”.

With `CC1(C)CC(=O)CC(C)(C)N1[O]`, the Potency entry was “inactive”.

For `CCOP(O)OCC`, the Potency entry was “inactive”.

Consider `CCOP(=S)(Oc1ccc([N+](=O)[O-])cc1)c1ccccc1` (stereo not given), for which the Potency entry is “inactive”.

For `Cc1cc(C)nc(Nc2ccccc2)n1`, the Potency entry was “inactive”.

`C#CCC1=C(C)C(OC(=O)C2C(C=C(C)C)C2(C)C)CC1=O` (stereo not given): the Potency entry is “inactive”.

On to `CSc1nc(N=[N+]=[N-])nc(NC(C)C)n1`, for which the Potency result is “inactive”.

Turning to `CC(=O)[O-].CC(=O)[O-].O.O.O.[Pb+2]`, the Potency entry is “inactive”.

In the case of `CN(C)c1ccccc1`, the Potency result is “inactive”.

For the molecule `Cc1ccc([N+](=O)[O-])[c]2c1[O][Hg]2`, the Potency is 18.8 µM (active).

Regarding `CN=C=S`, the Potency entry is “inactive”.

On to `Cc1ccc2cc(C)ccc2c1`, for which the Potency result was “inactive”.

Regarding `Cl/C=C\Cl`, the Potency entry is “inactive”.

Take `O=C(O)C(F)(F)C(F)(F)C(F)(F)C(F)(F)C(F)(F)C(F)(F)C(F)(F)C(F)(F)C(F)(F)F`: the Potency result is “inactive”.

Take `C#CCO`: the Potency result is “inactive”.

As to `Clc1ccc(C(Cl)(Cl)Cl)cn1`, the Potency result is “inactive”.

Consider `ClSC(Cl)(Cl)Cl`, for which the Potency entry is “inactive”.

`N#Cc1cccc(C#N)c1`: the Potency result was “inactive”.

With `CC1=C(C(=O)O)N2C(=O)[C@@H](N)[C@H]2SC1`, the activity change, negative = cytotoxicity was 16% [at 18.9 µM].

As to `CCCCN(CC)c1c([N+](=O)[O-])cc(C(F)(F)F)cc1[N+](=O)[O-]`, the Potency result is “inactive”.

Regarding `NCC(O)c1ccc(O)cc1` (stereo not given), the Potency entry is “inactive”.

In the case of `CCN(CC)C(=O)C(C)Oc1cccc2ccccc12` (stereo not given), the Potency entry is “inactive”.

As to `CC(C)CCCCCCCOP(=O)(Oc1ccccc1)Oc1ccccc1`, the Potency entry is “inactive”.

`c1nc[nH]n1`: the Potency result was “inactive”.

As for `ClCc1cccnc1`, the Potency entry was “inactive”.

Consider `O=c1[nH]c2ccccc2c(=O)o1`, for which the Potency result was “inactive”.

Turning to `COP(=O)(OC)C(O)C(Cl)(Cl)Cl` (stereo not given), the Potency result is “inactive”.

Consider `CC(C)N(C(=O)CCl)c1ccccc1`, for which the Potency entry was “inactive”.

In the case of `Cc1cccc(C)c1NC(=O)CN1CCCC1=O`, the Potency entry is “inactive”.

As to `C=C(C)C#N`, the Potency entry was “inactive”.

For the molecule `CCOC(=O)NC(C)(C)Cc1ccc(Cl)cc1`, the Potency entry was “inactive”.

Take `N[C@@H](Cc1ccc(N(CCCl)CCCl)cc1)C(=O)O`: the Potency result is “inactive”.

As to `CCCCCCCCOC(=O)c1ccc(C(=O)OCCCCCCCC)c(C(=O)OCCCCCCCC)c1`, the Potency entry was “inactive”.

Consider `Clc1cccc(Cl)c1Cl`, for which the Potency result is “inactive”.

Regarding `CCC(CC)Nc1c([N+](=O)[O-])cc(C)c(C)c1[N+](=O)[O-]`, the Potency entry was “inactive”.

Take `CCCCCCCCCCCCCCC(Br)C(=O)O` (stereo not given): the Potency result is “inactive”.

With `CCCCCCCCP(=O)(O)O`, the Potency entry was “inactive”.

For the molecule `Clc1cc(C(Cl)(Cl)Cl)cnc1Cl`, the Potency entry was “inactive”.

With `CNC(=O)Oc1cccc(C(C)C)c1`, the Potency entry is “inactive”.

With `O=C(CCCN1CCC2(CC1)C(=O)NCN2c1ccccc1)c1ccc(F)cc1`, the Potency entry is “inactive”.
